# Compound activity from PubChem.
# This excerpt belongs to a sample that is enriched for hits.
# NTMT1 inhibitor = inhibitors of human N-terminal methyltransferase NTMT1 | Potency, µM (doses to about 114 µM), for inactives: at the highest dose activity change, negative = inhibition, hits mostly inhibitors | AID 1645870 | hit rate 2.5% among 59,000 | NTMT1 MTase-Glo SAH luminescence, purified enzyme | Q9BV86;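 note: plate controls were DMSO vehicle for no effect and no enzyme for full effect; nearly all actives have a fitted effect of over 65% in size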
# Target sequence (Q9BV86 whole entry, looked up): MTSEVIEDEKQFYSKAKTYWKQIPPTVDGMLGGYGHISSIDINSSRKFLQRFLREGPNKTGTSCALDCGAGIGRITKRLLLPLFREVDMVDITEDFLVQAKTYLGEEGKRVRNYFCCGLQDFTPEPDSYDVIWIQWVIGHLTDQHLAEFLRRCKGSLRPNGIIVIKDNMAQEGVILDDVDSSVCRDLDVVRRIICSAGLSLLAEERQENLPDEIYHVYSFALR
# p53null 32C tox = kills p53 null cells at the permissive temperature; H1299-neo p53 null cells, ATP luminescence, 24 h, 32C; Potency, µM (highest dose often 46.1 µM), inactives show at the top dose activity change, negative = cytotoxicity, usual class: cytotoxic; hit rate 0.62% among 55,000;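 note: 0% = DMSO only and -100% = full killing by 100 µM tamoxifen; nearly all actives have a fitted effect of over 55% in size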
#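 Overnight 37C seeding (600 cells/well) of H1299-neo preceded a 24 hr, 32C exposure to compounds up to 46 uM. ATP levels, read by luminescence after 20 min at RT, indicated surviving cells.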
# SKOV3 invasion = ovarian cancer metastasis inhibition, 3D TME model. hit rate 0.1% among 46,000. Potency, µM (series often up to 45.8 µM), inactives show at the top dose activity change, negative = inhibition, hits mostly inhibitors. SKOV3ip1-GFP adhesion/invasion on 3D omental model, fluorescence;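 note: plate controls were DMSO wells for no effect and tomatine positive control wells for full effect; nearly all actives have a fitted effect of over 65% in size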
#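 Adhesion/invasion was scored as fixed GFP-labeled SKOV3ip1 cell counts (488/509 nm), normalized to DMSO and tomatine controls. Cancer cells in serum-free medium, with four compound doses (0.36-46 umol/L), sat 2 hr at RT then 16 hr at 37 C on a 48 hr fibroblast/mesothelial/ECM culture.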
# p53null 39C kill = p53 null cell cytotoxicity, nonpermissive temperature; H1299 p53-null (neo) cells, 39C, ATPlite viability, 24 h; hit rate 0.97% among 55,000; Potency, µM (titrated, usually from 46.1 µM), inactives show at the highest dose activity, negative = cell killing, actives largely listed as cytotoxic;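 note: 0% = DMSO only and -100% = full killing by 100 µM tamoxifen; nearly all actives have a fitted effect of over 50% in size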
#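 ATP-luminescence viability readout (ATPlite, 20 min RT) after 24 hr compound treatment at 39C of H1299-neo or H1299-p53A138V cells; titration up to 46 uM; normalized to DMSO and 100 uM tamoxifen; Hill-fit AC50.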
# * hit, by the source's call; i = inactive; ? = inconclusive; . = no result given; ! = a repeat was not active; [ ] = dose if it differs, or a comment. Calls come from the whole dose curve; as a rule, active = well fitted curve in the direction sought with a large enough effect; inconclusive = small, poorly fitted or top-dose-only effect, or another doubt; inactive = no such curve, though single readings can be large; an effect the other way counts as inactive or inconclusive. Potency is the fitted concentration of half-maximal effect.
SMILES,NTMT1 inhibitor,p53null 32C tox,SKOV3 invasion,p53null 39C kill
Cc1ccc(NC(=O)/C(C#N)=C\c2ccc(-c3ccc(Cl)cc3)o2)c(C)c1,5.6%,-1.3%,-6.0%,-18.8%
Cc1ccc(/C=C/C(=O)Nc2ccccc2C(N)=O)o1,?,12.6µM*,0.7%,10µM*
Cc1cc(NCc2ccc(NC(=O)Cc3ccc(Cl)c(Cl)c3)cc2)no1,-5.4%,.,.,.
CCNC(=O)c1ccc2c(c1)nc1n2CCCCC1,?,?,i,?
COC(=O)c1c(SCC(=O)Nc2ccccc2C(F)(F)F)[nH]c2ccc(Cl)cc2c1=O,15.5%,-25.2%,4.9%,6.31µM*
Cc1c(C)n(Cc2ccccc2)c2ccc(C(=O)NCCc3ccccc3Cl)cc12,12.0%,8.4%,5.5%,7.1%
Cc1cccc(-n2c3nc(=O)n(C)c(=O)c-3cc3ccc(Cl)cc32)c1C,-15.1%,-3.7%,26.0%,-6.7%
COc1ccc(CCc2nc3c(C)c(-c4c(C)noc4C)c(C)cc3n2CCN2CCOCC2)cc1,10.6%[57.5 µM],.,.,.
Oc1ccc(C(O)CNCCCCCCNCC(O)c2ccc(O)c(O)c2)cc1O (stereo not drawn),35.5µM*,.,.,.
O=C(CC(c1ccccc1)c1cc(Br)ccc1O)NCC1(c2ccccc2)CCCC1 (stereo not drawn),.,?,?,15.8µM*
O=C(CCCc1ccccc1)c1ccc2c(c1)OCCO2,.,10µM*,.,12.6µM*
Cc1cc(N[S+](=O)([O-])c2ccc(NC(=O)Cc3ccc(Cl)nc3)cc2)no1,16.2%,.,.,.
Cc1ccc(C(=O)Nc2noc3ccccc23)cc1,25.1µM*,.,.,.
CCc1cccc(NC(=O)c2ccc3c(=O)n4nc(Nc5ccccc5OC)sc4nc3c2)c1,-9.8%,-4.7%,i,?
CO[C@@]1(NC(=O)CSCC#N)C(=O)N2C(C(=O)O)=C(CSc3nnnn3C)CS[C@@H]21,14.1µM*,.,.,.
CCCN(CCC)c1ccc(C2N=C(N)Nc3nc4ccccc4n32)cc1 (stereo not drawn),-19.9%,?,?,3.16µM*
Cc1ccc(-c2ccc(CNc3nc(-c4ccccc4C(C)C)ncc3F)cc2)cn1,11.2%,.,.,.
CN(C)CCNC(=O)NC[C@H]1CC[C@@H]2[C@H](O1)c1cc(C(F)(F)F)ccc1N[C@H]2c1ccccc1,-13.7%,.,.,.
O=C(Nc1ccccc1Br)N[C@@H]1CCN(c2ccc(C(F)(F)F)cn2)C1,1.1%,.,0.6%,.
CCOc1ccc2nc(N3CCN(C(=O)c4ccc(S(=O)(=O)CC)cc4)CC3)sc2c1,-5.3%,-12.9%,-6.5%,19.3%
COc1ccc(NC(=O)c2cccc(NC(=O)C(C)C)c2)c([N+](=O)[O-])c1,.,-24.3%,.,.
O=C(CCCCSc1nnc(-c2cccc3ccccc23)o1)Oc1ccc(F)cc1,13.7%,.,.,.
O=C(Nc1cncc(NC(=O)c2cccs2)c1)c1cccs1,-4.9%,.,.,.
O=C(c1cc2ccc3cccnc3c2[nH]1)N1CCCCC1,39.8µM*,2µM*,2.1%,0.794µM*
C=C1c2cccc(O)c2C(O)=C2C(=O)[C@]3(O)C(O)=C(C(N)=O)C(=O)[C@@H](N(C)C)[C@@H]3[C@@H](O)[C@H]12,25.1µM*,.,.,.
SMILES,NTMT1 inhibitor,p53null 32C tox,SKOV3 invasion,p53null 39C kill
CC(C)c1ccccc1-c1nc2c(c(NCc3ccc(-c4cccnc4)cc3)n1)CNC2,-9.4%,.,.,.
FC(F)(F)c1ccccc1-c1nc(NCc2ccc(-c3cccnc3)cc2)c2sccc2n1,8.8%[57.5 µM],.,.,.
Cc1cc2oc(=O)c(CC(=O)O)c(C)c2c2occ(-c3ccc(F)cc3)c12,39.8µM*,-8.7%,4.4%,-6.1%
COc1ccc(NC(=O)c2oc3ccc4c(c3c2C)C(=O)CC(C)(C)O4)cc1OC,-13.7%,12.6µM*,5.7%,3.16µM*
COc1ccc(NC(=O)Cn2c(=O)oc3ccccc32)cc1,89.1µM*,2.5%,23.0%,18.3%
O=C(NCCc1nc2ccccc2n1CCOc1ccc(Cl)cc1)C1CCCCC1,-2.9%,-10.4%,.,12.6µM*
CCc1oc2ccccc2c1C(=O)c1cc(I)c(O)c(I)c1,20µM*,.,.,.
O=C(c1ccc[nH]1)c1cc(Cl)ccc1NC(=O)[C@@H]1CCCN1,3.2%,.,.,.
Cc1c(C(=O)O)oc2c1-c1nn(Cc3ccc(Cl)cc3)cc1CC2,50.1µM*,13.7%,3.3%,-5.3%
CC(=O)N1c2ccc(S(=O)(=O)N3CCN(c4cccc(Cl)c4)CC3)cc2CC1C (stereo not drawn),-16.4%,-5.0%,-4.4%,-6.6%
CC[C@H](c1ccc(O)cc1)[C@@H](CC)c1ccc(O)cc1,11.2µM*,.,.,.
CCN(CC)CCOc1ccccc1C(=O)CCc1ccccc1,23.7%[57.5 µM],.,.,.
CCCCCCCCCCCCCC[N+](C)(C)Cc1ccccc1,50.1µM*,.,.,.
Cc1ccc(-c2nc3ccccn3c2Nc2ccc3c(c2)OCCO3)o1,15.8µM*,-2.0%,-5.8%,-26.5%
CC(C)=CCCC1(C)Oc2cc3c(c4c2C2C(O4)C(C)(O)CCC21)CN(C(CCC(=O)O)C(=O)O)C3=O (stereo not drawn),-2.6%[29.8 µM],.,.,.
CCOC(=O)c1ccc2c(c1)c(C(C)=O)c(C)n2-c1ccc(OC)cc1,-2.4%,.,.,.
O=C1CCCC2=C1C(c1[nH]ncc1Br)N=C(Nc1nc3ccccc3o1)N2 (stereo not drawn),1.9%,.,.,.
O=C1CCCC2=C1C(c1cccc(C(F)(F)F)c1)N=C(Nc1nc3ccccc3o1)N2 (stereo not drawn),19.9%,.,.,.
COc1ccccc1OCC(=O)NC1CC(=O)N(c2ccc3c(c2)OCCO3)C1 (stereo not drawn),2.1%,0.7%,i,14.3%
CN(C)CCn1nnnc1SCC1=C(C(=O)O)N2C(=O)[C@@H](NC(=O)Cc3csc(N)n3)[C@H]2SC1,-21.0%[57.5 µM],.,.,.
Nc1ccc(C(=O)O)cc1,0.6%[57.5 µM],.,.,.
COc1cc(O)c2c(c1)/C=C/C[C@H](O)[C@H](O)C(=O)/C=C\C[C@H](C)OC2=O,25.1µM*,.,.,.
COc1cc2ncnc(Nc3cccc(Br)c3)c2cc1OC,15.8µM*,.,-17.3%,.
COc1ccc(C(=O)N2CCN(c3ccc4c(c3)CCC(=O)N4)CC2)cc1OC,-1.1%,.,.,.
CC(=O)N1CCC(Nc2cc(C(=O)NC[C@H](O)CN3CCc4ccccc4C3)ncn2)CC1,1.6%,.,.,.
O=C(NC1CCCc2c1cnn2-c1ccc(F)cc1F)c1ccccc1 (stereo not drawn),79.4µM*!,.,.,.
